system: Vero E6 infected with SARS-CoV-2; experiment: inhibition of SARS-CoV-2 cytopathic effect; higher = more antiviral protection, active = above 15; settings: 8.33 nM; 48 h

Structure (SMILES)	inhibition of SARS-CoV-2 cytopathic effect
CO[C@H]1C[C@@H]2CC[C@@H](C)[C@@](O)(O2)C(=O)C(=O)N2CCCC[C@H]2C(=O)O[C@H]([C@H](C)C[C@@H]2CC[C@@H](O)[C@H](OC)C2)CC(=O)[C@H](C)/C=C(\C)[C@@H](O)[C@@H](OC)C(=O)[C@H](C)C[C@H](C)/C=C/C=C/C=C/1C [sirolimus]	-3.33% (inactive)
Cl/C=C\C[N+]12CN3CN(CN(C3)C1)C2 [1-((Z)-3-chloroallyl)-1,3,5,7-tetraazaadamantan-1-ium]	0.47% (inactive)
Nc1nc2cc(-c3ccc4ncc(C(=O)N5CCOCC5)n4c3)ccc2o1	5.87% (inactive)
C[C@@H](O)[C@H]1C(=O)N2C(C(=O)O)=C(S[C@@H]3CN[C@H](C(=O)N(C)C)C3)[C@H](C)[C@H]12 [meropenem]	1.38% (inactive)
CC(C)=CCC/C(C)=C/CC/C(C)=C/CC[C@]1(C)CCc2cc(O)cc(C)c2O1 [delta-tocotrienol]	-1.44% (inactive)
Cc1cccc(/C=N/Nc2cc(N3CCOCC3)n3nc(-c4ccncc4)cc3n2)c1	4.2% (inactive)
CN1CCN(CCCN2c3ccccc3Sc3ccc(S(=O)(=O)N(C)C)cc32)CC1 [thioproperazine]	6.36% (inactive)
CN1CCN(C(=O)c2nc3ccc(Cl)cc3[nH]2)CC1	1.3% (inactive)
Cc1cc(C(=O)Nc2nc3cccc(Cl)c3n2[C@@H]2CCCCN(C(=O)/C=C/CN(C)C)C2)ccn1	-0.94% (inactive)
COc1ccc(COc2cc3oc(=O)c4cc(C(C)O)ccc4c3cc2OC)cc1 (stereo not given) [palomid-529]	-1.83% (inactive)
O=C1NC(=O)/C(=C/c2ccc3nccc(-c4ccncc4)c3c2)S1	-1.8% (inactive)
NCCCCN [putrescine]	3.44% (inactive)
N=C(N)NS(=O)(=O)c1ccc(N)cc1 [sulfaguanidine]	1.27% (inactive)
C=CC(=O)Nc1cc(Nc2nccc(-c3c[nH]c4ccccc34)n2)c(OC)cc1N(C)CCN(C)C	-6.83% (inactive)
CC(=O)OCC(=O)[C@@]1(O)[C@@H](C)C[C@H]2[C@@H]3CCC4=CC(=O)C=C[C@]4(C)[C@@]3(F)[C@@H](O)C[C@@]21C [betamethasone-acetate]	0.805% (inactive)
Nc1nc(OCc2ccccc2)c2nc[nH]c2n1 [O6-benzylguanine]	2.87% (inactive)
CC(C)C[C@H](NC(=O)[C@@H](COC(C)(C)C)NC(=O)[C@H](Cc1ccc(O)cc1)NC(=O)[C@H](CO)NC(=O)[C@H](Cc1c[nH]c2ccccc12)NC(=O)[C@H](Cc1cnc[nH]1)NC(=O)[C@@H]1CCC(=O)N1)C(=O)N[C@@H](CCCNC(=N)N)C(=O)N1CCC[C@H]1C(=O)NNC(N)=O [goserelin-acetate]	1.03% (inactive)
CS(=O)(=O)c1ccc(-c2cnc(N)c(C(=O)Nc3ccccc3)n2)cc1	-2.14% (inactive)
CO[C@@H](C)Cn1c(=O)n(C)c2cnc3ccc(-c4cncc(C(C)(C)O)c4)cc3c21	2.32% (inactive)
C[C@H](Nc1cc2c(-c3ccc4c(c3)OCO4)noc2cn1)c1ccccc1	-0.01% (inactive)

Structure (SMILES)	inhibition of SARS-CoV-2 cytopathic effect
CCC(Cc1c(I)cc(I)c(N)c1I)C(=O)O (stereo not given) [iopanic-acid]	2.89% (inactive)
Cc1cc(C(C)(C)C)c(O)c(C)c1CC1=NCCN1 [oxymetazoline]	1.83% (inactive)
CC(C)NC[C@@H](O)COc1ccc(CC(N)=O)cc1 (racemic) [atenolol-(+/-)]	0.225% (inactive)
COC(=O)/C=C/c1cccc(N(Cc2ccc(-c3ccc(N(C)C)cc3)cc2)C(=O)C2CCCCC2)c1 [fexaramine]	0.37% (inactive)
N[C@@H](Cc1ccc(O)cc1)C(=O)NCC(=O)NCC(=O)O	0.88% (inactive)
CSc1ccc2c(c1)[C@H](N1CCN(C)CC1)Cc1ccccc1S2 (racemic) [metitepine]	0.58% (inactive)
Cc1ccccc1-c1cc(N2CCN(C)CC2)ncc1N(C)C(=O)C(C)(C)c1cc(C(F)(F)F)cc(C(F)(F)F)c1 [netupitant]	0.01% (inactive)
COc1ccc2cc(-c3nc(-c4ccc([S+](C)[O-])cc4)[nH]c3-c3ccncc3)ccc2c1 (stereo not given) [tie2-kinase-inhibitor]	5.15% (inactive)
COc1cc2c(Oc3ccc(NC(=O)C4(C(=O)Nc5ccc(F)cc5)CC4)cc3F)ccnc2cc1OCCCN1CCOCC1 [foretinib]	-1.17% (inactive)
CCC(=O)O[C@H]1[C@H](O[C@@H]2[C@@H](C)[C@H](O[C@H]3C[C@@](C)(OC)[C@@H](O)[C@H](C)O3)[C@@H](C)C(=O)O[C@H](CC)[C@@](C)(O)[C@H](O)[C@@H](C)C(=O)[C@H](C)C[C@@]2(C)O)O[C@H](C)C[C@@H]1N(C)C [erythromycin-estolate]	1.07% (inactive)
O=C(/C=C/c1ccc(O)cc1)c1ccc(O)cc1O [isoliquiritigenin]	-0.17% (inactive)
NS(=O)(=O)c1cc2c(cc1Cl)NC(C(Cl)Cl)NS2(=O)=O (stereo not given) [trichlormethiazide]	-5.19% (inactive)
O=C(O)c1cc(N2N=C(C(F)(F)F)/C(=C/c3ccc(-c4ccccc4)o3)C2=O)ccc1Cl	1.11% (inactive)
CC[C@H](CO)Nc1nc(Nc2cccc(-c3ccccn3)c2)c2ncn(C(C)C)c2n1	0.36% (inactive)
Cc1ccc(OCCSc2ncccn2)c(Br)c1	-1.79% (inactive)
C/C(O)=C(\C#N)C(=O)Nc1cc(Br)ccc1Br	0.96% (inactive)
Cc1cc(=O)n(-c2ccccc2)n1C [phenazone]	-0.88% (inactive)
C=CCN1CC[C@]23c4c5ccc(O)c4O[C@H]2/C(=N/NC(=O)c2ccccc2)CC[C@@]3(O)[C@H]1C5 [naloxone-benzoylhydrazone]	0.97% (inactive)
O=[N+]([O-])C(Br)(CO)CO [bronopol]	-3.53% (inactive)
C=CCOc1ccccc1OCC(O)CNC(C)C (stereo not given) [oxprenolol]	-0.87% (inactive)
